According to PubChem BioAssay (Tox21):
A number with no mark means an inactive call. A call without a number means that no potency is given here. Active and inactive are the calls of the source. Calls come from the whole dose curve; as a rule, active = well fitted curve in the direction sought with a large enough effect in the repeat runs; inconclusive = weak or mixed curves; inactive = flat fitted curve, though single readings scatter.

Assay: qHTS assay to test for compound auto fluorescence at 535 nm (green) in HepG2 cells (AID 720675)
Conditions: green autofluorescence 485/535 nm, 1 h; series mostly up to 91.3 µM

Question: Which Potency does the source give for `CC(C)CCOC(=O)c1ccc(N(C)C)cc1` here?
Answer: The Potency was “inactive”.

Question: Which Potency does the source give for `CC(N)=O` here?
Answer: The Potency was “inactive”.

Question: Which Potency does the source give for `CCCCCCCCCCCCc1ccccc1O` here?
Answer: Its Potency is “inactive”.

Question: Which Potency does the source give for `N[C@@H]1CONC1=O` here?
Answer: Its Potency is “inactive”.

Question: With `O=C(Cl)c1cccc(C(=O)Cl)c1` as the molecule, how does the Potency read?
Answer: The Potency was “inactive”.

Question: With `CC(=O)CC(=O)Nc1ccc2[nH]c(=O)[nH]c2c1` as the molecule, how does the Potency read?
Answer: The Potency was “inactive”.

Question: For `C1COC(NC(C2CC2)C2CC2)=N1`, which Potency is on record?
Answer: The Potency was “inactive”.

Question: With `CCCCCC(=O)O[C@]1(C(C)=O)CC[C@H]2[C@@H]3CCC4=CC(=O)CC[C@]4(C)[C@H]3CC[C@@]21C` as the molecule, how does the Potency read?
Answer: The Potency was “inactive”.

Question: Which Potency does the source give for `c1cc(C(c2ccc(OCC3CO3)cc2)C(c2ccc(OCC3CO3)cc2)c2ccc(OCC3CO3)cc2)ccc1OCC1CO1` (stereo unspecified) here?
Answer: Its Potency is “inactive”.

Question: For `CC(C)(c1ccccc1)c1ccc(Nc2ccc(C(C)(C)c3ccccc3)cc2)cc1`, which Potency is on record?
Answer: The Potency was “inactive”.

Question: With `CC(=O)C1=C(C)[C@@H]2C[C@@]3(C1)[C@H](C)CC[C@H]3C2(C)C` as the molecule, how does the Potency read?
Answer: The Potency was “inactive”.

Question: For `C=CC(=O)OCCCCCCOC(=O)C=C`, which Potency is on record?
Answer: Its Potency is “inactive”.

Question: Which Potency does the source give for `CCC(C)(Oc1ccc(C2(c3ccc(OC(C)(CC)C(=O)O)cc3)CCCCC2)cc1)C(=O)O` (stereo unspecified) here?
Answer: The Potency was “inactive”.

Question: With `O=C(OCc1ccccc1)c1ccc(O)cc1` as the molecule, how does the Potency read?
Answer: Its Potency is “inactive”.

Question: With `COc1nc(C)nc(Cl)c1NC1=NCCN1` as the molecule, how does the fluorescence, % of fluorescein control read?
Answer: The fluorescence, % of fluorescein control was -0.17% [at 18.6 µM].

Question: With `O=Nc1ccc(Nc2ccccc2)cc1` as the molecule, how does the Potency read?
Answer: Its Potency is “inactive”.

Question: With `CCC(=O)/C=C/C1C(C)=CCCC1(C)C` (stereo unspecified) as the molecule, how does the Potency read?
Answer: Its Potency is “inactive”.

Question: Which Potency does the source give for `COc1ccc(COC(C)=O)cc1` here?
Answer: Its Potency is “inactive”.

Question: With `CCCCCCCCCCCCCC[P+](CCCC)(CCCC)CCCC` as the molecule, how does the Potency read?
Answer: The Potency was “inactive”.

Question: For `Oc1ccc(Cl)cc1Cc1cc(Cl)ccc1O`, which Potency is on record?
Answer: Its Potency is “inactive”.

Question: For `Oc1c(Cl)cc(Cl)cc1Sc1cc(Cl)cc(Cl)c1O`, which Potency is on record?
Answer: Its Potency is “inactive”.
